Screens (PubChem BioAssay)
HGIII-sPLA2 inh: human group III sPLA2 inhibitors, primary screen, biochemical, QFRET, BODIPY PC-A2 liposome substrate; Group 3 secretory phospholipase A2 (Homo sapiens), Q9NZ20; QFRET BODIPY PC-A2 liposome hydrolysis, fluorescence; inhibition, % at 12.2 µM; hit rate 0.56% among 370,000;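 active means inhibition above mean plus 3 SD of compounds lying within the high and low control bounds, cut at about 19% in these data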
HIF act: HIF pathway transcriptional activators, primary screen, cell-based, U2OS HRE-luciferase, luminescence; U2OS HRE-luciferase reporter; normalized: DMSO 0%, desferrioxamine 100%; activation, % at 7.5 µM (by protocol); hit rate 0.32% among 300,000;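 active means mean activation of at least 10% of the iron chelator positive control signal, with at least half of replicates also reaching 10%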
PLC-beta3 inh: human PLC-beta3 inhibitors, primary screen, biochemical, fluorescence. 1-phosphatidylinositol 4,5-bisphosphate phosphodiesterase beta-3 (Homo sapiens), Q01970. Purified PLC-beta3, fluorogenic substrate. inhibition, % at 12.2 µM. hit rate 0.18% among 370,000. AID 720704, 2013; in the data active means inhibition above about 11%
CR mimetic SO: reduction of superoxide in aged yeast, primary screen, HTS; AID 2690, 2010; superoxide response (% of plate mean), % at 10 µM; S. cerevisiae aged cells, superoxide DHE fluorescence; stronger effect = lower value; hit rate 0.18% among 330,000;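 active means superoxide response under a set limit, about three screen SD below normal, cut at about 65% in these data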;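 further: yeast aged for seven days with compound at 30 °C before DHE staining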
AHR activator: AHR activators, primary screen, cell-based, luminescence, luciferase reporter, human; activation, % at 5 µM; hit rate 2.5% among 320,000; AID 2796, 2010; AHR-responsive luciferase reporter cells; in the data active means activation above about 47%
PLC-gamma1 inh: PLC-gamma1 enzyme inhibitors, primary screen, biochemical, fluorescence, purified enzyme | fluorogenic substrate | hit rate 0.84% among 370,000 | inhibition, % at 12.2 µM | 1-phosphatidylinositol 4,5-bisphosphate phosphodiesterase gamma-1 (Homo sapiens), P19174
PLCg1 ctr: PLC-gamma1 enzyme inhibitors, counter-screen for PLC-beta3 inhibitor project, biochemical, fluorescence; shares compounds with PLC-gamma1 inh; purified PLC-gamma1, fluorogenic substrate; inhibition, % at 12.3 µM; hit rate 3.1% among 3,300; AID 743258, 2014
PLCbeta3 conf: PLC-beta3 inhibitor confirmation, biochemical, fluorescence, purified enzyme. fluorogenic substrate fluorescence. inhibition, % at 12.3 µM. shares compounds with PLC-gamma1 inh. AID 743261, 2014. hit rate 1% among 3,300; in the data active means inhibition above about 11%
Each line names hits and unclear results; the compound was inactive in the other large screens (follow-up assays come after a bar, where shown). Most compounds without a hit are left out; they make up all but 3.9% or so of the library. Unless noted, no stated cut-off is given here; in the data, active means inhibition above about 9.5%; inactive means the rest.

O=C(Cn1nc(CNc2ccc(Br)cc2)[n+]2c1CCCCC2)c1ccc([N+](=O)[O-])cc1	PLC-gamma1 inh 9.8 | PLCg1 ctr inactive | PLCbeta3 conf inactive
CCOc1ncccc1C(=O)N=c1sccn1C	AHR activator 60.4, PLC-gamma1 inh 12.3 | PLCg1 ctr inactive | PLCbeta3 conf inactive
O=S(=O)(c1ccccc1)c1cnn(-c2ccccc2)c1-c1ccc(Cl)cc1	PLC-beta3 inh 20 | PLCg1 ctr inactive | PLCbeta3 conf 17
COc1ccc(CNC(=O)OC2CC3CC2[C@H]2CCCCN2C3=O)cc1 (stereo not given in full)	none (no result: HIF act, CR mimetic SO, AHR activator)
O=C1COc2ccc(C(=O)COC(=O)CCCOc3ccccc3)cc2N1	PLC-beta3 inh 11.1 (no result: HIF act, CR mimetic SO, AHR activator) | PLCg1 ctr inactive | PLCbeta3 conf inactive
CC1(C)Oc2ccc(C(=O)NCCCN3CCCC3)cc2NC1=O	none (no result: HIF act, CR mimetic SO, AHR activator)
CC1(C)CC(NS(=O)(=O)c2ccc(C(C)(C)C)cc2)CC(C)(C)N1	none
Clc1ccccc1-c1nnc2sc(C3COc4ccccc4O3)nn12 (stereo not given)	PLC-gamma1 inh 11 (no result: HIF act) | PLCg1 ctr inactive | PLCbeta3 conf inactive
COC(=O)[C@]12C[C@H](CC(=O)N3CCCCC3)C(=O)N(CCC3=CCCCC3)C1=C[C@H](C1CCCC1)O[C@@H]2C	PLC-gamma1 inh 10.8 (no result: HIF act, CR mimetic SO, AHR activator) | PLCg1 ctr inactive | PLCbeta3 conf inactive
CCOC(=O)C(NC(=O)CC)(Nc1ccccc1)C(F)(F)F (stereo not given)	PLC-beta3 inh 11.3, PLC-gamma1 inh 13.6 | PLCg1 ctr inactive | PLCbeta3 conf inactive
CC1CCN(C(=S)Nc2ccc(SC(F)F)cc2)CC1	PLC-gamma1 inh 11.4 | PLCg1 ctr inactive | PLCbeta3 conf inactive
O=C(O)CC(C(=O)Nc1cccc(C(F)(F)F)c1)C1CCCO1 (stereo not given)	PLC-gamma1 inh 16 | PLCg1 ctr inactive | PLCbeta3 conf inactive
CC(CNC(=O)c1cc(Cl)ccc1[N+](=O)[O-])NC(=O)c1cc(Cl)ccc1[N+](=O)[O-] (stereo not given)	PLC-gamma1 inh 11 | PLCg1 ctr inactive | PLCbeta3 conf inactive
CC(=O)Nc1sc2c(c1-c1nc3ccccc3s1)CCN(C(C)C)CC2	none (no result: HIF act, CR mimetic SO, AHR activator)
CCn1c(NCc2ccccc2NS(=O)(=O)c2ccc(C)cc2)nc2ccccc21	PLC-beta3 inh 12.3 | PLCg1 ctr inactive | PLCbeta3 conf inactive
CCN1C(=O)[C@H]2[C@@H](c3ccc(C)cc3)N[C@]3(CCCN(Cc4cccn4C)C3=O)[C@H]2C1=O	none (no result: HIF act, CR mimetic SO, AHR activator)
CCOc1cc(CNCC2CCCN2CC)cc(Cl)c1OC (stereo not given)	PLC-gamma1 inh 11.9 | PLCg1 ctr inactive | PLCbeta3 conf inactive
CCN(CC)C(=O)CC[C@@H]1CC[C@]2(CCCN(Cc3cccs3)C2)O1	none (no result: HIF act, CR mimetic SO, AHR activator)
COC(=O)[C@]12CCCCC=C1N(Cc1ccc(Cl)cc1Cl)C(=O)[C@H](CC(=O)N1CCC(c3ccccc3)CC1)C2	PLC-gamma1 inh 12.2 (no result: HIF act, CR mimetic SO, AHR activator) | PLCg1 ctr inactive | PLCbeta3 conf inactive
COc1ccc(NC(=O)CCOc2cc(C)ccc2C)cc1S(=O)(=O)N1CCCCC1	none (no result: HIF act)
O=C(CS(=O)(=O)Cc1ccccc1)c1ccccc1	none (no result: HIF act, CR mimetic SO, AHR activator)
Cn1c(=O)[nH]c(=O)c2c1nc(N1CCCCCC1)n2CCOc1ccccc1	PLC-gamma1 inh 11 | PLCg1 ctr inactive | PLCbeta3 conf inactive
Cc1cccc(N2CCN(C(=O)c3ccc4ncsc4c3)CC2)c1C	PLC-gamma1 inh 12 (no result: HIF act, CR mimetic SO, AHR activator) | PLCg1 ctr inactive | PLCbeta3 conf inactive
Cn1cnc2nc[nH]c2c1=O	none (no result: HIF act, CR mimetic SO, AHR activator)
CCC(=O)Nc1ccc(C(=O)OCc2ccccc2)cc1	none
CS(=O)(=O)N1CCN(c2ccccc2NC(=S)NC(=O)c2ccccc2[N+](=O)[O-])CC1	PLC-gamma1 inh 9.9 | PLCg1 ctr inactive | PLCbeta3 conf inactive
Cc1ccc(S(=O)(=O)c2cccc(S(=O)(=O)N3CCCC3)c2)cc1S(=O)(=O)N1CCCC1	PLC-beta3 inh 14, PLC-gamma1 inh 9.9 | PLCg1 ctr inactive | PLCbeta3 conf inactive
O=C(CSc1nnc(CNC(=O)c2ccco2)o1)Nc1ccccc1F	none
CCCC(O)(c1ccc(Cl)cc1)C(CN1CCOCC1)c1ccccc1 (stereo not given)	PLC-gamma1 inh 10.7 | PLCg1 ctr inactive | PLCbeta3 conf inactive
Cc1cc(C)cc(NC(=S)NCc2ccc3[nH]c4c(c3c2)CCCC4)c1	none
Cc1nnc(N/N=C/c2ccc([N+](=O)[O-])cc2)n1N	PLC-gamma1 inh 19.7 | PLCg1 ctr inactive | PLCbeta3 conf inactive
COc1ccc(-c2cc(C3CCNCC3)[nH]n2)cc1	PLC-gamma1 inh 16 | PLCg1 ctr inactive | PLCbeta3 conf inactive
CCN(c1ccccc1)S(=O)(=O)c1ccc(Cl)c(NC(=O)CN(C)C2CCN(C)CC2)c1	none
COc1cccc(NC(=O)N(Cc2cc3cc(C)cc(C)c3[nH]c2=O)CC2COCCO2)c1 (stereo not given)	PLC-gamma1 inh 11.3 | PLCg1 ctr inactive | PLCbeta3 conf inactive
O=C(COc1ccc(S(=O)(=O)N2CCCC2)cc1Cl)NC1CCCC1	PLC-gamma1 inh 13.0 | PLCg1 ctr inactive | PLCbeta3 conf inactive
COc1ccc(/C=N/NC2=NCCCCC2)cc1	PLC-gamma1 inh 10.4 | PLCg1 ctr inactive | PLCbeta3 conf inactive
O=C(O)CCNC(=O)c1ccc(Br)o1	PLC-gamma1 inh 12 | PLCg1 ctr inactive | PLCbeta3 conf inactive
CC(C)(C)C(=O)Nc1cc2nn(-c3ccccc3)nc2cc1Cl	none (no result: HIF act, CR mimetic SO, AHR activator)
CN(C)S(=O)(=O)n1cc(/C=C(\NC(=O)c2ccccc2Cl)C(=O)NCCCN2CCOCC2)c2ccccc21	none
O=C(O)c1cc([N+](=O)[O-])ccc1NCc1ccccc1	none
CCN(CC)CC(=O)Nc1c2c(nc3ccccc13)N(C)CC2	none
COc1ccc(C(CCNC(C)c2ccccc2)C(C)C)cc1 (stereo not given)	none
CCN(CC)CCCCNc1ncc2cc(-c3cc(OC)cc(OC)c3)c(NC(=O)NC(C)(C)C)nc2n1	none
